From PubChem BioAssay (EPA / NIEHS) come the findings set out here.

Read-out in test [1]: C-C motif chemokine 2 (Homo sapiens) (UniProt P13500)
The test is described as follows: BSK_KF3CT_MCP1: BioMAP Diversity Plus: KF3CT Assay for Monocyte Chemoattractant Protein 1 (MCP1/CCL2) Biomarker Activity (AID 2283073). Conditions: primary human keratinocytes with fibroblasts; actives raise or lower the signal. The gist of the method:
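Human keratinocyte plus foreskin fibroblast primary co-culture exposed to chemical for 24 h. MCP-1 levels measured by ELISA. Bidirectional curve fitting relative to DMSO negative control as baseline.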

Read-out in test [2]: Matrix Metallopeptidase 9 (MMP9), MMP9 (gene 4318)
In words: BSK_KF3CT_MMP9: BioMAP Diversity Plus: KF3CT Assay for Matrix Metallopeptidase 9 (MMP9) Biomarker Activity (AID 2283074).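 For AC50: MMP9 protein level quantified by ELISA in the co-culture.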 Conditions: primary human keratinocytes with fibroblasts; actives raise or lower the signal. In a few lines: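 MMP-9 quantified by ELISA after 24 h chemical treatment of primary human skin keratinocyte/fibroblast co-cultures; gain or loss fitted against DMSO, with parallel SRB staining (0.1% SRB, 560 nm) for overt cytotoxicity.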

Read-out in test [3]: urokinase plasminogen activator (uPA), PLAU (gene 5328)
In words: BSK_KF3CT_uPA: BioMAP Diversity Plus: KF3CT Assay for urokinase plasminogen activator (uPA) Biomarker Activity (AID 2283075). As to conditions: primary human keratinocytes with fibroblasts; actives raise or lower the signal. The gist of the method:
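ELISA read-out of uPA 24 h after dosing human skin keratinocytes co-cultured with foreskin fibroblasts. Signal change fitted both ways relative to DMSO; sulforhodamine B on parallel cultures marks overt cytotoxicity.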

Read-out in test [4]: CD40, CD40 (gene 958)
The test is described as follows: BSK_LPS_CD40: BioMAP Diversity Plus: LPS Assay for CD40 Biomarker Activity (AID 2283076). Conditions: primary human HUVEC with PBMC; actives raise or lower the signal. In a few lines:
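Primary human umbilical vein endothelial cells co-cultured with peripheral blood mononuclear cells, LPS-stimulated, were dosed with chemical and read 24 h later. CD40 levels were measured by ELISA and fitted bidirectionally against DMSO as negative control and baseline.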

Read-out in test [5]: E-selectin (Homo sapiens) (UniProt P16581)
In words: BSK_LPS_Eselectin: BioMAP Diversity Plus: LPS Assay for Eselectin Biomarker Activity (AID 2283077). As to conditions: primary human HUVEC with PBMC; actives raise or lower the signal. The gist of the method: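 Human umbilical vein endothelial cells co-cultured with peripheral blood mononuclear cells under LPS stimulation; E-selectin measured by ELISA 24 h after chemical dosing. Activity fitted bidirectionally against DMSO as negative control and baseline.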

Read-out in test [6]: Interleukin-8 (IL8), CXCL8 (gene 3576)
In words: BSK_LPS_IL8: BioMAP Diversity Plus: LPS Assay for Interleukin-8 (IL8) Biomarker Activity (AID 2283078). Conditions: primary human HUVEC with PBMC; actives raise or lower the signal. The gist of the method:
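Human umbilical vein endothelial cells co-cultured with PBMC were stimulated with LPS; IL-8 levels were measured by ELISA 24 h after chemical dosing. Activity was fitted bidirectionally against DMSO as negative control and baseline.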

The nature of test [7]: BSK_LPS_SRB: Viability Assessment in the BioMAP Diversity Plus: LPS Assay (AID 2283079).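 Note: total protein by sulforhodamine B absorbance as a cytotoxicity measure; measured one day after compound addition; fitted in both directions against DMSO so loss or gain of signal counts.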 Conditions: primary human HUVEC with PBMC. The gist of the method: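 Human umbilical vein endothelial cells co-cultured with PBMC (LPS system) were dosed for 24 h. Total protein was stained with 0.1% sulforhodamine B after 10% TCA fixation, read at 560 nm, and fitted bidirectionally against DMSO baseline.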

Read-out in test [8]: Interleukin-1 alpha (IL1a), IL1A (gene 3552)
In words: BSK_LPS_IL1a: BioMAP Diversity Plus: LPS Assay for Interleukin-1 alpha (IL1a) Biomarker Activity (AID 2283080). As to conditions: primary human HUVEC with PBMC; actives raise or lower the signal. In a few lines:
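Human umbilical vein endothelial cells co-cultured with peripheral blood mononuclear cells were LPS-stimulated and exposed to test chemicals for 24 h. IL-1 alpha was quantified by ELISA, with bidirectional curve fitting against DMSO as the negative control and baseline.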

Read-out in test [9]: Monocyte Chemoattractant Protein-1 (MCP1), CCL2 (gene 6347)
In words: BSK_LPS_MCP1: BioMAP Diversity Plus: LPS Assay for Monocyte Chemoattractant Protein-1 (MCP1) Biomarker Activity (AID 2283081).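 For AC50: secreted MCP-1 protein quantified by ELISA in culture supernatant.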 As to conditions: primary human HUVEC with PBMC; actives raise or lower the signal. The gist of the method: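 HUVEC plus PBMC co-culture (human primary cells, LPS system) exposed to test chemical for 24 h; MCP-1 measured by ELISA. Bidirectional curve fitting against DMSO baseline; parallel SRB total-protein staining flags overt cytotoxicity.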

Test [10] can be described thus: BSK_LPS_PGE2: BioMAP Diversity Plus: LPS Assay for Prostaglandin E2 (PGE2) Biomarker Activity (AID 2283082).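 For AC50: secreted prostaglandin E2 measured by ELISA in LPS-stimulated co-culture.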 Conditions: primary human HUVEC with PBMC; actives raise or lower the signal. In a few lines:
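ELISA read-out of PGE2 from human umbilical vein endothelial cells co-cultured with peripheral blood mononuclear cells under LPS, 24 h post-dose. Gain or loss of signal scored relative to DMSO baseline.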

Read-out in test [11]: Macrophage colony-stimulating factor (MCSF), CSF1 (gene 1435)
The test is described as follows: BSK_LPS_MCSF: BioMAP Diversity Plus: LPS Assay for Macrophage colony-stimulating factor (MCSF) Biomarker Activity (AID 2283083). Conditions: primary human HUVEC with PBMC; actives raise or lower the signal. The gist of the method: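 Human umbilical vein endothelial cells co-cultured with peripheral blood mononuclear cells were exposed to compound for 24 h. M-CSF levels were measured by ELISA, and bidirectional curve fitting used DMSO as the negative control and baseline.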

Read-out in test [12]: Tissue Factor, F3 (gene 2152)
In words: BSK_LPS_TissueFactor: BioMAP Diversity Plus: LPS Assay for Tissue Factor Biomarker Activity (AID 2283084). As to conditions: primary human HUVEC with PBMC; actives raise or lower the signal. In a few lines:
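Human umbilical vein endothelial cells co-cultured with peripheral blood mononuclear cells were dosed and stimulated with LPS. Cell-surface CD142 was quantified by ELISA at 24 h. Activity was fitted bidirectionally against DMSO baseline.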

Read-out in test [13]: Tumor necrosis factor (Homo sapiens) (UniProt P01375)
The test is described as follows: BSK_LPS_TNFa: BioMAP Diversity Plus: LPS Assay for Tumour Necrosis Factor alpha (TNFa) Biomarker Activity (AID 2283085). As to conditions: primary human HUVEC with PBMC; actives raise or lower the signal. In a few lines:
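HUVEC/PBMC co-culture, LPS-stimulated; 24 h post-dose; TNFa by ELISA; gain or loss of signal fitted bidirectionally vs DMSO baseline.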

Read-out in test [14]: Vascular cell adhesion molecule 1 (VCAM1), VCAM1 (gene 7412)
In words: BSK_LPS_VCAM1: BioMAP Diversity Plus: LPS Assay for Vascular cell adhesion molecule 1 (VCAM1) Biomarker Activity (AID 2283086). Conditions: primary human HUVEC with PBMC; actives raise or lower the signal. In a few lines: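 ELISA read-out of VCAM-1 at 24 h post-dosing in an LPS-driven HUVEC/PBMC primary human co-culture; gain or loss of signal fitted bidirectionally against DMSO baseline. Cytotoxicity tracked in parallel cultures by SRB total-protein staining.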

Read-out in test [15]: CD38, CD38 (gene 952)
In words: BSK_SAg_CD38: BioMAP Diversity Plus: SAg Assay for CD38 Biomarker Activity (AID 2283087). Conditions: primary human HUVEC with PBMC; actives raise or lower the signal. The gist of the method:
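Measures CD38 on a human endothelial/PBMC co-culture driven by SEB and TSST-1, 24 h after compound exposure, using ELISA with fluorescence detection; DMSO defines baseline for bidirectional curve fitting.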

Read-out in test [16]: CD40, CD40 (gene 958)
In words: BSK_SAg_CD40: BioMAP Diversity Plus: SAg Assay for CD40 Biomarker Activity (AID 2283088). Conditions: primary human HUVEC with PBMC; actives raise or lower the signal. The gist of the method:
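Human umbilical vein endothelial cells co-cultured with PBMC; CD40 levels measured by ELISA with fluorescence read-out 24 h after chemical dosing. Gain or loss of signal fitted bidirectionally against DMSO baseline.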

Read-out in test [17]: CD69, CD69 (gene 969)
The test is described as follows: BSK_SAg_CD69: BioMAP Diversity Plus: SAg Assay for CD69 Biomarker Activity (AID 2283089).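 For AC50: cell surface CD69 protein quantified by ELISA with fluorescence detection.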 As to conditions: primary human HUVEC with PBMC; actives raise or lower the signal. In a few lines:
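Primary human vascular co-culture (umbilical vein endothelium with peripheral blood mononuclear cells) exposed to test chemical for 24 h. CD69 levels quantified by fluorescence ELISA; DMSO served as negative control for bidirectional fitting.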

Read-out in test [18]: Monocyte Chemoattractant Protein-1 (MCP1), CCL2 (gene 6347)
The test is described as follows: BSK_SAg_MCP1: BioMAP Diversity Plus: SAg Assay for Monocyte Chemoattractant Protein-1 (MCP1) Biomarker Activity (AID 2283090). Conditions: primary human HUVEC with PBMC; actives raise or lower the signal. In a few lines: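 Values derive from bidirectional fitting of ELISA-measured MCP1 against DMSO controls. Readings were taken 24 h after dosing human vascular endothelial cells co-cultured with peripheral blood mononuclear cells under superantigen stimulation.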

Read-out in test [19]: E-selectin (Homo sapiens) (UniProt P16581)
In words: BSK_SAg_Eselectin: BioMAP Diversity Plus: SAg Assay for Eselectin Biomarker Activity (AID 2283091). As to conditions: primary human HUVEC with PBMC; actives raise or lower the signal. The gist of the method:
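HUVEC co-cultured with PBMC, compound dosed then read at 24 h; E-selectin measured by ELISA. Activity fitted bidirectionally against DMSO as negative control and baseline.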

Read-out in test [20]: Monokine induced gamma interferon (MIG), CXCL9 (gene 4283)
In words: BSK_SAg_MIG: BioMAP Diversity Plus: SAg Assay for Monokine induced gamma interferon (MIG) Biomarker Activity (AID 2283092). As to conditions: primary human HUVEC with PBMC; actives raise or lower the signal. The gist of the method:
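Endothelial cells and PBMC were co-cultured, exposed to test chemicals, and sampled 24 h later. MIG was measured by ELISA, and responses were fitted in both directions relative to DMSO.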

The structures appear in SMILES notation. Active and inactive are the calls of the source. Rule for the calls: active = hit-call score of the fitted dose curve at least 0.9, where 1 is the maximum; inactive = score below 0.9.

E-selectin (Homo sapiens), sequence (P16581 whole entry, looked up): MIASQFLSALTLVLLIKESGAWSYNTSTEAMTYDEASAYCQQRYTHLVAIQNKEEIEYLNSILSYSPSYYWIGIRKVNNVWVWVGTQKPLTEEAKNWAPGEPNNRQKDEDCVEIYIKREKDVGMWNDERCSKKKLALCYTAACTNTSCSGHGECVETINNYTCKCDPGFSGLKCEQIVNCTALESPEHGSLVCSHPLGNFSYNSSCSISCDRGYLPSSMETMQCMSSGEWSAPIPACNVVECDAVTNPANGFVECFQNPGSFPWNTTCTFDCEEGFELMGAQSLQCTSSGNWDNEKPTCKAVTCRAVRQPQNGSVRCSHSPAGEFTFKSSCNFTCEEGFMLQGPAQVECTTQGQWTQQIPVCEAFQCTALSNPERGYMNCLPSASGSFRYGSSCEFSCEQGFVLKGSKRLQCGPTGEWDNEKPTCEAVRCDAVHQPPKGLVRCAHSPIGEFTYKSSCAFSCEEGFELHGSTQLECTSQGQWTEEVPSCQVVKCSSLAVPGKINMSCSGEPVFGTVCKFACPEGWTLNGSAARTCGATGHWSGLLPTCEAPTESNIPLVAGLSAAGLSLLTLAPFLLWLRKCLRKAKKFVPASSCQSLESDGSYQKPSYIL
Tumor necrosis factor (Homo sapiens), sequence (P01375 whole entry, looked up): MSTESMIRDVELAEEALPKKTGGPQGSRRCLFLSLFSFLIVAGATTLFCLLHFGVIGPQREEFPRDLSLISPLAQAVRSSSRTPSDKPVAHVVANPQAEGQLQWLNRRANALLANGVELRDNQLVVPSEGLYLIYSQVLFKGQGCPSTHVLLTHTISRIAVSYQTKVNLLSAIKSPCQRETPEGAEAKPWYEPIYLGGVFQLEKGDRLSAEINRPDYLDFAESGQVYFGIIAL

For `CC(O)CO` (stereo not drawn), the outcome in [1], in test [2], in test [3], in [4], in [5] and in [6] was inactive. Also, the outcome in [7], in test [8], in test [9], in test [10], in [11] and in test [12] was inactive. Moreover, the result in [13], in test [14], in test [15], in test [16], in [17] and in test [18] was inactive. Moreover, the outcome in [19] and in test [20] was inactive.
As usually defined, the AC50 is the concentration at which the activity in the assay is half-maximal. With `CC#C[C@]1(O)CC[C@H]2[C@@H]3CCC4=CC(=O)CCC4=C3[C@@H](c3ccc(N(C)C)cc3)C[C@@]21C`, the AC50 is 34.2 µM (active) in test [1]; 24.1 µM (active) in [2]; 33.8 µM (active) in [4]; 30.5 µM (active) in [5]; 32.6 µM (active) in test [6]; 27.9 µM (active) in [7]. Besides, the AC50 in [8] was 31.3 µM (active); in test [9] it was 31.5 µM (active); in test [11], 12.1 µM (active); in [15] it was 36.6 µM (active); in test [16] it was 31.2 µM (active); in test [17] it was 31.9 µM (active). Also, the concentration at half-maximal activity (AC50) is 31.7 µM (active) in test [18], 33.4 µM (active) in [19] and 35.5 µM (active) in [20]. The result in test [3], in [10] and in test [12] was inactive.
Take `NC(=O)N1C(=O)C(C(=O)c2cc(Cl)cs2)c2cc(F)c(Cl)cc21` (stereo not drawn): the outcome in test [1], in [6], in [11], in test [13], in test [14] and in test [20] was inactive. Moreover, the AC50 in [2] was 4.33 µM (active); in test [3], 12.5 µM (active); in [4] it was 17.7 µM (active); in test [5], 1.47 µM (active); in test [7], 20 µM (active); in test [8], 20 µM (active). Besides, the AC50 in [9] was 5.47 µM (active); in test [10], 0.345 µM (active); in test [12], 11.1 µM (active); in test [15] it was 24.9 µM (active); in test [16], 16.4 µM (active); in [17] it was 20 µM (active). Besides, the AC50 is 5.4 µM (active) in [18] and 8.61 µM (active) in test [19].
